According to the supplement of paper PMC11732987, “Enantioselective OTUD7B fragment discovery through chemoproteomics screening and high-throughput optimisation” (Communications Chemistry, 2025):

Legend:
Assay in all cases: log2 ratio of Biotin-Ahx-Ub-VS probe labelling (fragment/DMSO); higher = less target engagement (more negative = stronger competition), active = hit call of the paper (q ≤ 0.05, log2 ratio ≤ -1)
Conditions in all cases: compound concentration: 200 uM; treatment time: 3 h
USP42 = biological target: T1, USP42 (UniProt Q9H9J4)
T1 sequence (whole entry): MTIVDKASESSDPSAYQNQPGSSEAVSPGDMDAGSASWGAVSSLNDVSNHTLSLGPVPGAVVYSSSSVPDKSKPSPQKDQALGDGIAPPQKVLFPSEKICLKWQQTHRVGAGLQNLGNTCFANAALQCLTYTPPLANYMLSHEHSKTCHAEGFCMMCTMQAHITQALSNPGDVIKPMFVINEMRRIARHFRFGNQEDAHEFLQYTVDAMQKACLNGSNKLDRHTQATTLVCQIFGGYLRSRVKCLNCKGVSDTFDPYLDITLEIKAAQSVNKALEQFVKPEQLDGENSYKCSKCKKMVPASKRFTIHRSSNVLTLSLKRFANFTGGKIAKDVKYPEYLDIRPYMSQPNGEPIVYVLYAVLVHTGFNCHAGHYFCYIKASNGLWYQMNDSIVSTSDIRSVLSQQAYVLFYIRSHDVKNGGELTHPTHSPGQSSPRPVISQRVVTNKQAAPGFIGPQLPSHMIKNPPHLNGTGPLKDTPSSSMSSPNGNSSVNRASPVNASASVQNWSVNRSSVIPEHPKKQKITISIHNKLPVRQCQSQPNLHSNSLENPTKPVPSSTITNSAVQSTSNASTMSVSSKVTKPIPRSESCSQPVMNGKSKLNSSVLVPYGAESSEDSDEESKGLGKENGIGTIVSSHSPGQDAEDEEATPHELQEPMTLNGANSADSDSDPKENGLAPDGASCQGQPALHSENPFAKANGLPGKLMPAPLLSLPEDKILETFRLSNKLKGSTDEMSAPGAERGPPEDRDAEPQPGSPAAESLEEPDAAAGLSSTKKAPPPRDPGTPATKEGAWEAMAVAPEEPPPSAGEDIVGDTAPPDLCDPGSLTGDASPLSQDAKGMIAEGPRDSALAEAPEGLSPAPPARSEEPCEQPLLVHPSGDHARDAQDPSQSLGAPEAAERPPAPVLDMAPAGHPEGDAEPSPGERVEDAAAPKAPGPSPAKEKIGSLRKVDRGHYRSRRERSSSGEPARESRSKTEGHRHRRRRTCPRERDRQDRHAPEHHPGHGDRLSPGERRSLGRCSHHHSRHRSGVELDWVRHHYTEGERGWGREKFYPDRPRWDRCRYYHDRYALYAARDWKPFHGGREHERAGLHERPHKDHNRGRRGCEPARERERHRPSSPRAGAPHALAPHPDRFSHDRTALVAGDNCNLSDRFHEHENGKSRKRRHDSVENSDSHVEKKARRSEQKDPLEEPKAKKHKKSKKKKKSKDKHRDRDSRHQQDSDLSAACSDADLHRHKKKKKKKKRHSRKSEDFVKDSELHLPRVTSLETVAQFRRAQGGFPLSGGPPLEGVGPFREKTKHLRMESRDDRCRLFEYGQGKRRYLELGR
Outline: (§1)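 HEK293T lysate (495 µg per sample, in Tris/CHAPS/IGEPAL buffer with protease inhibitors) was exposed in triplicate for 3 h to fragment at 200 µM or to vehicle, then to Biotin-Ahx-Ub-VS at 0.5 µM final for 1 h. Labelled DUBs were enriched on NeutrAvidin, digested with LysC and trypsin, and analysed by diaPASEF LC-MS/MS. Spectronaut label-free quantities were normalised to the global median, and values are average log2 ratios of fragment over vehicle from an unpaired t-test. Only proteins with ≥2 unique peptides were used.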

USP46 = USP46 (UniProt P62068)
Outline: as §1

USP47 = biological target: T2, USP47 (UniProt Q96K76)
T2 sequence (whole entry): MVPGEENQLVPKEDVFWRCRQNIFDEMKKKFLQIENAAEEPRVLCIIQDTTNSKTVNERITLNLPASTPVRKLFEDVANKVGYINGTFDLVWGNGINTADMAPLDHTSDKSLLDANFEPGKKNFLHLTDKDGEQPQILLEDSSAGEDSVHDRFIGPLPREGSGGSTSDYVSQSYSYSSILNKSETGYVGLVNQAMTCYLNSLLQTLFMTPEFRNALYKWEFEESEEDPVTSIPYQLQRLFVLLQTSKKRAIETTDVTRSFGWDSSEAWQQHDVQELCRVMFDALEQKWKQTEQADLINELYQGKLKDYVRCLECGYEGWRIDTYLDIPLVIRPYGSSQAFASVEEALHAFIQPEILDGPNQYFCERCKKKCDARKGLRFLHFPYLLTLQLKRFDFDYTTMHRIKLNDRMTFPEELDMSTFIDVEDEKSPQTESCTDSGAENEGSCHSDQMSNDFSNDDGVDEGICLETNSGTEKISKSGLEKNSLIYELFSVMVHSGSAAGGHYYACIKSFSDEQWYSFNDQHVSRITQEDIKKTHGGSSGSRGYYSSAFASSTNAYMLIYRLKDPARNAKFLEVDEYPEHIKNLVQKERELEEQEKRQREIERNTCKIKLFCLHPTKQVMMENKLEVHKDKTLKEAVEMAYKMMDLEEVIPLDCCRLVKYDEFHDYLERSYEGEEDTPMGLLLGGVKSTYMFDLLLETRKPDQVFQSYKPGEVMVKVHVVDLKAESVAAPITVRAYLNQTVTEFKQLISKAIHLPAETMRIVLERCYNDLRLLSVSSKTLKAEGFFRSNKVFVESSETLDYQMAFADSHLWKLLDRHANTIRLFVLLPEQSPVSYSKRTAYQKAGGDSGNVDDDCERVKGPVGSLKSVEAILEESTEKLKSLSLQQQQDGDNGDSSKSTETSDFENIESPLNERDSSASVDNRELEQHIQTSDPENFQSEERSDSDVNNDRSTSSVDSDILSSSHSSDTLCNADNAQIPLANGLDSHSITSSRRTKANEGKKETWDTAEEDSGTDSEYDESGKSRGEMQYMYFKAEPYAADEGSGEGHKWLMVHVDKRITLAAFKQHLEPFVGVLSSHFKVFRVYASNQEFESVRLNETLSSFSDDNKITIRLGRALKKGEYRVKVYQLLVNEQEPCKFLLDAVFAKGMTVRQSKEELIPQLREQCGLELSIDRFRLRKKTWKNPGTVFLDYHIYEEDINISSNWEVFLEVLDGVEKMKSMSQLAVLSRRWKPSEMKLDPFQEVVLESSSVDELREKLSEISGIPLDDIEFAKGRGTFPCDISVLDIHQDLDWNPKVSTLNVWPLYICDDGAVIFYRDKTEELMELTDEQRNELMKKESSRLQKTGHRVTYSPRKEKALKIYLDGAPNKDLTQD
Outline: as §1

USP48 = biological target: T3, USP48 (UniProt Q86UV5)
T3 sequence (whole entry): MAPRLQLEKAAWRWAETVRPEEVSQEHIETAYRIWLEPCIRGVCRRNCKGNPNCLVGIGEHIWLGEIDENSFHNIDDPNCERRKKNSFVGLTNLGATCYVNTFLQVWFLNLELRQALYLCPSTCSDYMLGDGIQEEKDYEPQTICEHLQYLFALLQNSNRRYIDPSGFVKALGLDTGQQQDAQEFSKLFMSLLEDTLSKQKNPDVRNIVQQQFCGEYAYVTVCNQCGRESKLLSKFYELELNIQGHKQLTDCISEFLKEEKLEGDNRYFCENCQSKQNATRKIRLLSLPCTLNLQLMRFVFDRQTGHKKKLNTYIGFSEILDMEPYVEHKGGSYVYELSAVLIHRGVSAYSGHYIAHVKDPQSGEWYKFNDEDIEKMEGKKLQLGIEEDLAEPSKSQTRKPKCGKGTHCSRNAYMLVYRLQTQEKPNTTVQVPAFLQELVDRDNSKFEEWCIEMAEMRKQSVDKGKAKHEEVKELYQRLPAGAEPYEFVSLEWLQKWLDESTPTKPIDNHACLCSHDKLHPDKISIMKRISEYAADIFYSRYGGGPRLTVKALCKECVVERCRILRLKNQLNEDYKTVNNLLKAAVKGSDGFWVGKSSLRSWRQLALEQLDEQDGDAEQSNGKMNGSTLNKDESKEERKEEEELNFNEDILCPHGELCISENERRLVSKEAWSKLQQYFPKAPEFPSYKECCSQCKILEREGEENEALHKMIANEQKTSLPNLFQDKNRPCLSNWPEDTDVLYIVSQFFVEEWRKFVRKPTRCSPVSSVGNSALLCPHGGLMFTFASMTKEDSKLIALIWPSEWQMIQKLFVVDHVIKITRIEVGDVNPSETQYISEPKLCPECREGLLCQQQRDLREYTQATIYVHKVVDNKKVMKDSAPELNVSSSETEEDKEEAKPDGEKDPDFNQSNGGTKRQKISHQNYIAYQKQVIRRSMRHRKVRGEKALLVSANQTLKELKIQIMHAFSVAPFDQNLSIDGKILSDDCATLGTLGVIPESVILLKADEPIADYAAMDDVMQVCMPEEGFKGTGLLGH
Outline: as §1

USP5 = biological target: T4, USP5 (UniProt P45974)
T4 sequence (whole entry): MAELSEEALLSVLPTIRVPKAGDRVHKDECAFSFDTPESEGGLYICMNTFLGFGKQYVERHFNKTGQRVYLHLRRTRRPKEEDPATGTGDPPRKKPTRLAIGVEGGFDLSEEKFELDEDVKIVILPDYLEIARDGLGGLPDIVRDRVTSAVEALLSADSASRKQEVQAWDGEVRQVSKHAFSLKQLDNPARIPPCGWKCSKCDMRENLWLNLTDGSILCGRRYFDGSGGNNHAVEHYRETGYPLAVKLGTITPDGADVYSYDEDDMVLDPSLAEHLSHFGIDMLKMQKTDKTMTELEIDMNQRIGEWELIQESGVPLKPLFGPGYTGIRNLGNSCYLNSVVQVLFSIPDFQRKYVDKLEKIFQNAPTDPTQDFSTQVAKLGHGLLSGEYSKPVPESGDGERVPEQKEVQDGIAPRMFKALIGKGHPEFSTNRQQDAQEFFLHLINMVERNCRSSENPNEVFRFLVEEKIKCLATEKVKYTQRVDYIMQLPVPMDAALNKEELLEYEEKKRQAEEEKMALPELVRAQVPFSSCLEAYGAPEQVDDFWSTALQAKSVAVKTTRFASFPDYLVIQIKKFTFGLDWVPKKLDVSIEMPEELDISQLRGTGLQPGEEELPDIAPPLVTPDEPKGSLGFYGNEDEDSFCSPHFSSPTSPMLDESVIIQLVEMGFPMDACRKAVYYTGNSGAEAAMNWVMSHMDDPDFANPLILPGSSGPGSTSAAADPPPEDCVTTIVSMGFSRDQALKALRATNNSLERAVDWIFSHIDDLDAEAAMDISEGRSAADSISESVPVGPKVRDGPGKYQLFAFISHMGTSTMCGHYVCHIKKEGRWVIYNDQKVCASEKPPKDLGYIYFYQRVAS
Outline: as §1

USP54 = USP54 (UniProt Q70EL1)
Outline: as §1

USP7 = USP7 (UniProt Q93009)
Outline: as §1

USP8 = biological target: T5, USP8 (UniProt P40818)
T5 sequence (whole entry): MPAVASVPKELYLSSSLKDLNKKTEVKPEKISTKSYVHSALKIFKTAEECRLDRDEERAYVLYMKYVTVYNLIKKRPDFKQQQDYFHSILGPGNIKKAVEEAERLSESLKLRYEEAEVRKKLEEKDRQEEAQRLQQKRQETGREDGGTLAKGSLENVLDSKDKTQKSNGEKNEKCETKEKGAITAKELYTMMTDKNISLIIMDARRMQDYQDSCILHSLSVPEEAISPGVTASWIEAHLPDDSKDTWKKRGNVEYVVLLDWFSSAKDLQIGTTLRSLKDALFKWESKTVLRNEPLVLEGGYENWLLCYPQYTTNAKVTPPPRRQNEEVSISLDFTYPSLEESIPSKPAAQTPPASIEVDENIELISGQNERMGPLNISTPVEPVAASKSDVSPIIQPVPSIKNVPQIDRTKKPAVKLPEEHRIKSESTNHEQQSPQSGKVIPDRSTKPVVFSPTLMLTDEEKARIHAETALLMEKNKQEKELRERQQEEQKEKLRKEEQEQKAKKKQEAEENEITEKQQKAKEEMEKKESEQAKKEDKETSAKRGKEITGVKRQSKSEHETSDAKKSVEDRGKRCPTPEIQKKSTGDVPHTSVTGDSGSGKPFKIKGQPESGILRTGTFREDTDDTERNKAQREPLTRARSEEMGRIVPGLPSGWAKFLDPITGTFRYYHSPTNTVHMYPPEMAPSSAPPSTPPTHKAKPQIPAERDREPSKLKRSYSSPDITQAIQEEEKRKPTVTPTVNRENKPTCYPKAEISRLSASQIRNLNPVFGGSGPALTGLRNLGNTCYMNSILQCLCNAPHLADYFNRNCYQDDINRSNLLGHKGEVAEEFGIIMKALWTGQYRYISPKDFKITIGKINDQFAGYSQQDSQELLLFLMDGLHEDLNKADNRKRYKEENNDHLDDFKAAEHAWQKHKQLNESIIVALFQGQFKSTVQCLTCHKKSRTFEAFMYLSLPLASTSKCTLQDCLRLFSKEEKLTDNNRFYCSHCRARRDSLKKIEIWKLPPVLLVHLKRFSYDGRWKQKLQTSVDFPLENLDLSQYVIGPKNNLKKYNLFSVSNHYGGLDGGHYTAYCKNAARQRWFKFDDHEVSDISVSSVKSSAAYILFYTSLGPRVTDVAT
Outline: as §1

USP9X = USP9X (UniProt Q93008)
Outline: as §1

UniProt O00487 = biological target: UniProt O00487
Outline: as §1

Measured: log2 ratio of Biotin-Ahx-Ub-VS probe labelling

USP7, sequence (Q93009 whole entry, looked up): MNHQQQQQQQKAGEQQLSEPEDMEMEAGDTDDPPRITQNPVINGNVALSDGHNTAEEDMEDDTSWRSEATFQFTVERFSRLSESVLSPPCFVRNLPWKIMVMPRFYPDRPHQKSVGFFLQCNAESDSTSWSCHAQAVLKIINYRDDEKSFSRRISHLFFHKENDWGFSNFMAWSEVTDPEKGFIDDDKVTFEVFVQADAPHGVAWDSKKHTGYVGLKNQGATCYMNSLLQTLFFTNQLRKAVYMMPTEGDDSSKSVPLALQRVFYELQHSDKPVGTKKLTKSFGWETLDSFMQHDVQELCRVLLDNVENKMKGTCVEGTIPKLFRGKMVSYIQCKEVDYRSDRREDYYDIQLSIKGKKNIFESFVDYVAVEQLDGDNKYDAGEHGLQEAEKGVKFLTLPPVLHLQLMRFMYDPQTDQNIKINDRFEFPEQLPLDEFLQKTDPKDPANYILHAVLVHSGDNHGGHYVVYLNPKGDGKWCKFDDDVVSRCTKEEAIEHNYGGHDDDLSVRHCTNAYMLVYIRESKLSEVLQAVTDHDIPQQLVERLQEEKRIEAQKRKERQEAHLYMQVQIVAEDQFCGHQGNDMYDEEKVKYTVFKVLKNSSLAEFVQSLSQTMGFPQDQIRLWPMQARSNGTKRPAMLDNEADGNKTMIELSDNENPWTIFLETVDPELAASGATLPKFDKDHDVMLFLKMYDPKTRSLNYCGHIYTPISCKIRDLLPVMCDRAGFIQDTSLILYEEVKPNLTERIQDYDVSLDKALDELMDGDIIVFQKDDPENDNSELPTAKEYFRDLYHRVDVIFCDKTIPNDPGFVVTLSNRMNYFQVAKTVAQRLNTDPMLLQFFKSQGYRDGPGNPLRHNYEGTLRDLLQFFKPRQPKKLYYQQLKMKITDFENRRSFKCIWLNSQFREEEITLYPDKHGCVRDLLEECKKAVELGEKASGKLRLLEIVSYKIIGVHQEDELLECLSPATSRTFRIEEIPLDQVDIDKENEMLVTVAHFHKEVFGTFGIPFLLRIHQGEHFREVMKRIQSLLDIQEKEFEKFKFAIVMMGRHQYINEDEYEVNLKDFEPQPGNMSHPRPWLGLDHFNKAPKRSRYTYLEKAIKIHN
USP9X, sequence (Q93008 whole entry): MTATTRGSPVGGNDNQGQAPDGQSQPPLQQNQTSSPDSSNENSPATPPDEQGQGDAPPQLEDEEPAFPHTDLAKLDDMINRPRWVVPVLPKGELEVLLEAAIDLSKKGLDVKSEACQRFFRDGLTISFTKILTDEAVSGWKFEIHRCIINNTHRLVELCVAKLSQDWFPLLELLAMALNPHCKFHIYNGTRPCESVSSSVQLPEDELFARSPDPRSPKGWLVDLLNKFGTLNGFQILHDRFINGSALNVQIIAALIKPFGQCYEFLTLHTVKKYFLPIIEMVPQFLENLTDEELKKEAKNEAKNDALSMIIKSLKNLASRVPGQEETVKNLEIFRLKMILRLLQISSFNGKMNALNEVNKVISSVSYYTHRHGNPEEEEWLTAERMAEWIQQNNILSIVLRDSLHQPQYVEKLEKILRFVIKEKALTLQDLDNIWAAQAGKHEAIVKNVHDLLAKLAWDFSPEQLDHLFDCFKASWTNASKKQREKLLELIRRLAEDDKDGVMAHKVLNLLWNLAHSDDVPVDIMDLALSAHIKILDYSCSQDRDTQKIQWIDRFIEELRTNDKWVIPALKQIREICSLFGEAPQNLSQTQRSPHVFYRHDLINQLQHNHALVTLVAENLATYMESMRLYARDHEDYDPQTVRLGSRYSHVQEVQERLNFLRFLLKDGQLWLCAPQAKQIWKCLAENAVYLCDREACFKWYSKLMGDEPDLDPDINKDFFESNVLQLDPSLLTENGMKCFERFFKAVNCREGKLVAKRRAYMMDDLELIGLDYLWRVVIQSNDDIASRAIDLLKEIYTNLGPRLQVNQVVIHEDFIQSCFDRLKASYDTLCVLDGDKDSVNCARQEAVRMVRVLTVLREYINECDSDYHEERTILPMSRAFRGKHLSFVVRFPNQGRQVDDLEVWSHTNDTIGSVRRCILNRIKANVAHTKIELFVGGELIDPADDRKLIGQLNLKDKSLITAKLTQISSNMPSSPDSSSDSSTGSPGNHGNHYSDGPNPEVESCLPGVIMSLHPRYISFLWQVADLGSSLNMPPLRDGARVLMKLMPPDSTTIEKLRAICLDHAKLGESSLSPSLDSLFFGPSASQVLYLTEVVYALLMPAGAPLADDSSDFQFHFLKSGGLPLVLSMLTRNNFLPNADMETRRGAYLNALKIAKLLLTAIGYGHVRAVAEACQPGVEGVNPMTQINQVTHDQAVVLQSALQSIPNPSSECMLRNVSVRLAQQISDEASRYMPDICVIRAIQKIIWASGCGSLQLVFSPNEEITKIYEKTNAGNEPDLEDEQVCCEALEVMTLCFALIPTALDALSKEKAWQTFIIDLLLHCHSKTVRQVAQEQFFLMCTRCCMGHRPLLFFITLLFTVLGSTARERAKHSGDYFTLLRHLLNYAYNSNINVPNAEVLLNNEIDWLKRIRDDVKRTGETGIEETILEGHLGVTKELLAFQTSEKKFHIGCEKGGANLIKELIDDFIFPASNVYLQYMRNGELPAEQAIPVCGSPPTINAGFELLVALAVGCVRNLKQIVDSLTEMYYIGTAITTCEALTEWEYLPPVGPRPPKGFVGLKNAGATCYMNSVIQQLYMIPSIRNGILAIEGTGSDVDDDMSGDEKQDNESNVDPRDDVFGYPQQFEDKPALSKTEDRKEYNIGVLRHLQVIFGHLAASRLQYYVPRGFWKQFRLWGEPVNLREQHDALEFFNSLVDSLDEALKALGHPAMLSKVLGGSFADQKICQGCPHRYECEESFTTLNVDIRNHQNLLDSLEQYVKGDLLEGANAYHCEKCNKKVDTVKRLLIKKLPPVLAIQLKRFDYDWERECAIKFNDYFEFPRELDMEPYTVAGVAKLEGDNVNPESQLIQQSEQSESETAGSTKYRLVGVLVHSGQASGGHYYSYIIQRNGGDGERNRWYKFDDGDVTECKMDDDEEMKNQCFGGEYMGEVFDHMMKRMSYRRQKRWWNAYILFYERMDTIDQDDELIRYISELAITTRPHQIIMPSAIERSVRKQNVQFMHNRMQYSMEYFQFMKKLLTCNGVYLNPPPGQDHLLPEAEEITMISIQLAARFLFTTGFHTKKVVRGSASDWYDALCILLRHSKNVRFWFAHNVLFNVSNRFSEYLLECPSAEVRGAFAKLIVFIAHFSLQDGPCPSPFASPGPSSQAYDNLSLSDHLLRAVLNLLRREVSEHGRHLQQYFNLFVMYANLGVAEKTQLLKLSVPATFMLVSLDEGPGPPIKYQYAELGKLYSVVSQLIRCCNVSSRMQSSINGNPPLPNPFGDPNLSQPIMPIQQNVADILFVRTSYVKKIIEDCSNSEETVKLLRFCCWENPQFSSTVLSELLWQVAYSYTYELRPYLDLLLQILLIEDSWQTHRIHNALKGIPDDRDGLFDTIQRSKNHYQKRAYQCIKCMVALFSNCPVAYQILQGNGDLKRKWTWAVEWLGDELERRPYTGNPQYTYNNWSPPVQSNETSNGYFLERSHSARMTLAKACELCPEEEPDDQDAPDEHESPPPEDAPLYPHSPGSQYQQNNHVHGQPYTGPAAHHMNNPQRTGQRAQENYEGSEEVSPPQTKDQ
USP46, sequence (P62068 whole entry): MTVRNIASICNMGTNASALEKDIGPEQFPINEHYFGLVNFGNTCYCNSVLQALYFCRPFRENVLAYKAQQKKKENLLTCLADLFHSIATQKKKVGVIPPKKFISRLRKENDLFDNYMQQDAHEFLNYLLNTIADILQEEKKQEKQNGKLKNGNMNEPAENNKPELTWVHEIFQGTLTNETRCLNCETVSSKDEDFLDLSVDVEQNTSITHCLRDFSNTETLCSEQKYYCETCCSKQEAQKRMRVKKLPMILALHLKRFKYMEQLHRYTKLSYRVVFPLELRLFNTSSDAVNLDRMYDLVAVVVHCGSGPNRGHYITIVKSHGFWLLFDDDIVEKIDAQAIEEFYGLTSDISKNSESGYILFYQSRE
UniProt O00487, sequence (O00487 whole entry): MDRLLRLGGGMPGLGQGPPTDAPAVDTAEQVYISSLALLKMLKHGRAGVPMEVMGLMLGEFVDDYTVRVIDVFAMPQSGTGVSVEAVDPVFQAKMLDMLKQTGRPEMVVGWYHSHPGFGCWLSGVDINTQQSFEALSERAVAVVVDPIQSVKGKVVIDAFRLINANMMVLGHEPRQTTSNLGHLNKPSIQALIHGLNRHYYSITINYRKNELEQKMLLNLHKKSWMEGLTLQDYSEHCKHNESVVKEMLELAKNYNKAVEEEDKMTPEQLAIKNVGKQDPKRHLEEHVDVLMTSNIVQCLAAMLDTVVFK

Cc1ncc2c(n1)CCN(C(=O)CCl)C2
inactive: USP42 0.492 | USP46 -0.138 | USP47 0.296 | USP48 -0.0668 | USP5 -0.217 | USP54 -0.303 | USP7 -0.49 | USP8 -0.102 | USP9X -0.246 | UniProt O00487 0.0218

Cc1ccc(N2CCC(NC(=O)CCl)C2=O)cc1 (stereo not given)
inactive: USP42 -0.0605 | USP46 0.123 | USP47 -0.186 | USP48 0.139 | USP5 0.412 | USP54 0.213 | USP7 -0.0706 | USP8 0.0227 | USP9X -0.0231 | UniProt O00487 -0.129

Cl.Cn1cnc2cc(CNC(=O)CCl)ccc21
inactive: USP42 0.00921 | USP46 -0.0392 | USP47 -0.0799 | USP48 0.192 | USP5 -0.445 | USP54 -0.109 | USP7 -0.083 | USP8 -0.103 | USP9X -0.0792 | UniProt O00487 -0.00543
